This is an account of results in PubChem BioAssay (NCATS).

Structures are written as SMILES. Active and inactive are the calls of the source. Where a call stands in place of a potency, no number is given. Calls come from the whole dose curve; as a rule, active = well fitted curve in the direction sought with a large enough effect; inconclusive = small, poorly fitted or top-dose-only effect, or another doubt; inactive = no such curve, though single readings can be large or run the other way.
Potency is the fitted concentration of half-maximal effect.

Hexokinase-4 (Homo sapiens) + Glucokinase regulatory protein (Homo sapiens), sequence (P35557 whole entry, looked up): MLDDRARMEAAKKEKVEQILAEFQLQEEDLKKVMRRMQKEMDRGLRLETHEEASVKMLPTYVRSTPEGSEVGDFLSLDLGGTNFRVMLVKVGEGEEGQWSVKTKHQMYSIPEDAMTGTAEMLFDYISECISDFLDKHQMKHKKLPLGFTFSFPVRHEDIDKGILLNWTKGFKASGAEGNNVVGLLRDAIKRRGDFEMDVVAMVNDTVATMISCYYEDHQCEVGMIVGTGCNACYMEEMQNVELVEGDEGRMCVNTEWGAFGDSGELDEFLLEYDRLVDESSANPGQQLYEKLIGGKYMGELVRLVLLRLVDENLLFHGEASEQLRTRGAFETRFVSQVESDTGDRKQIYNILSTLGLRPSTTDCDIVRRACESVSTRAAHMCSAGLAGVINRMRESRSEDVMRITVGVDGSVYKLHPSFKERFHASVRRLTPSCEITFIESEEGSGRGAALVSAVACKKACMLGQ
Hexokinase-4 (Homo sapiens) + Glucokinase regulatory protein (Homo sapiens), sequence (Q14397 whole entry, looked up): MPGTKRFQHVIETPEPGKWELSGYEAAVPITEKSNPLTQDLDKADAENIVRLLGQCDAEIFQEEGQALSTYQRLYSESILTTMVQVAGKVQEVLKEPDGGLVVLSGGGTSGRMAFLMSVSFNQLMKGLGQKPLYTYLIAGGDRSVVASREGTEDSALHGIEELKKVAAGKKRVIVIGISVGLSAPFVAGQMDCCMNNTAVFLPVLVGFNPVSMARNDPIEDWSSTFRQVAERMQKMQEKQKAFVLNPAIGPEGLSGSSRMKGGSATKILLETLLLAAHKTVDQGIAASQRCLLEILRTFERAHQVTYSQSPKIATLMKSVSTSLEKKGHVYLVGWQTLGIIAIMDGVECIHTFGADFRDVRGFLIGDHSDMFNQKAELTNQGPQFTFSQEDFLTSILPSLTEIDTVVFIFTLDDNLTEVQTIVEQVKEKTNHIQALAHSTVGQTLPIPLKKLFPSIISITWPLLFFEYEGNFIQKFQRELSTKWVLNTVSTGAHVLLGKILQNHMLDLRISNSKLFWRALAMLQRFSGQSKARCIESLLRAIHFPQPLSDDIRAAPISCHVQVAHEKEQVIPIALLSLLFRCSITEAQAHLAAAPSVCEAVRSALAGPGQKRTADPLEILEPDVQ

This assay has as its target Hexokinase-4 (Homo sapiens) + Glucokinase regulatory protein (Homo sapiens) (UniProt P35557+Q14397). The assay is described as follows: qHTS assay for inhibitors of recombinant human GCK-GKRP interaction: Diaphorase-coupled assay (AID 743205). As to conditions: G6PDH/diaphorase resorufin fluorescence; series mostly up to 57.5 µM. From the text:
Glucokinase (GCK) is a glucose sensor in hepatocytes and pancreatic beta-cells. Hepatic GCK is regulated by glucokinase regulatory protein (GKRP), which is predominantly localized to the liver. GKRP binds to GCK inhibiting its activity in the fasting state while in the presence of glucose the GKRP is displaced. There is an additional layer of regulation by fructose 1-phosphate and fructose 6-phosphate, which inhibit and enhance the GCK-GKRP interaction, respectively. GCK plays a role in glucose homeostasis and there is an interest in the development of strategies to activate GCK to lower blood glucose levels in type 2 diabetes. To date the majority of effort has focused on direct activation of GCK and the assays developed herein look to activate GCK by inhibiting its binding to GKRP. A compound that inhibits the interaction of GCK with GKRP could be important for the treatment of diabetes and can also be used as a tool compound to further elucidate GCK-GKRP biology. To that end, we have developed a sensitive HTS biochemical assay where in GCK activity is coupled to G6PDH and Diaphorase to interrogate the GCK-GKRP interaction. This assay was screened against a small compound library to look for modulators of activity.
2 uL of substrate (columns 1-48) are dispensed into Greiner, black solid-bottom 1536-well assay plates. Compounds (23 nL) are then transferred via Kalypsys pin tool equipped with 1536-pin array (10 nL slotted pins, V&P Scientific, San Diego, CA). The library compounds are in columns 5-48 and columns 1-4 serve as controls with DMSO in columns 1 and 3 and 26 mM 1:1.5 fold serial of gluckokinase activator (GKA-EMD) in column 2 and 26 mM of the glucokinase activator (GKA-EMD) in column 4. Following addition of compound and a 20 minute incubation, 1 uL of enzyme mix (GST-GCK, FLAG-GKRP and diaphorase) is added to columns 1, 2, 4-48 and 1 uL of no enzyme mix (FLAG-GKRP and diaphorase) is added to column 3 and the fluorescent product resorufin generated from resazurin was monitored on a Viewlux (PerkinElmer, Shelton, CT, USA) with excitation at 525 nm and emission at 590 nm in kinetic mode where the plate was read every minute for 30 minutes. The final concentration of reagents in the reaction are 25 mM Hepes pH 7.6, 25 mM KCl, 2 mM MgCl2, 1.4 mM 2-mercaptoethanol, 0.025% BSA, 0.01% Tween-20, 0.15 mM NADP+, 5 mM glucose, 0.4 mM ATP, 4 U/ml G6PDH, 0.1 mM resazurin, 10 nM GST-GCK, 10 nM FLAG-GKRP, diaphorase (0.1 mg/mL). Data are normalized to DMSO-treated control columns with (maximum signal) and without (minimum signal) enzyme.
Take `COc1cc2nc(N3CCN(C(=O)c4ccco4)CC3)nc(N)c2cc1OC`: the Potency entry is “inactive”.
As to `CC(C)C(=O)Nc1ccc([N+](=O)[O-])c(C(F)(F)F)c1`, the Potency entry was “inactive”.
Turning to `CCC1(c2ccccc2)C(=O)NCNC1=O`, the Potency entry is “inactive”.
The value for `CC#C[C@]1(O)CC[C@H]2[C@@H]3CCC4=CC(=O)CCC4=C3[C@@H](c3ccc(N(C)C)cc3)C[C@@]21C` was “inactive”; that for `Nc1nc2c(ncn2COC(CO)CO)c(=O)[nH]1` was “inactive”; that for `CN1C2CCC1CC(OC(=O)C(CO)c1ccccc1)C2` (stereo not given) was “inactive”.
The value for `CNCCCC12CCC(c3ccccc31)c1ccccc12` was “inactive”; that for `O=c1c(O)c(-c2ccc(O)c(O)c2)oc2cc(O)cc(O)c12` was “inactive”; that for `COc1ccccc1N1CCN(CC(O)COc2cccc3ccccc23)CC1` (stereo not given) was “inactive”.
As to `CC(C)(Oc1ccc(C2CC2(Cl)Cl)cc1)C(=O)O` (stereo not given), the Potency result is “inactive”.
The result for `CN1CCN2c3ccccc3Cc3ccccc3C2C1` (stereo not given) reads “inactive”; that for `O=C(Nc1ccc([N+](=O)[O-])cc1Cl)c1cc(Cl)ccc1O`, “inactive”.
Take `NCCS(=O)(=O)O`: the Potency result is “inactive”.
The value for `NC(=O)NO` was “inactive”; that for `Clc1ccc2c(c1)C(N1CCNCC1)=Nc1ccccc1O2` was “inactive”.
Take `COc1ccc2c(c1)c(CC(=O)O)c(C)n2C(=O)c1ccc(Cl)cc1`: the Potency entry was “inactive”.
The result for `CC[N+](CC)(CC)CCOc1cccc(OCC[N+](CC)(CC)CC)c1OCC[N+](CC)(CC)CC` reads “inactive”.
Turning to `CCOC(=O)C(C)(C)Oc1ccc(Cl)cc1`, the Potency entry is “inactive”.
In the case of `CCOC(=O)c1ncn2c1CN(C)C(=O)c1cc(F)ccc1-2`, the Potency result is “inactive”.
Turning to `COc1ccccc1OCCNCC(O)COc1cccc2[nH]c3ccccc3c12` (stereo not given), the Potency entry was “inactive”.
As for `CC(C)Cc1ccc(C(C)C(=O)O)cc1` (stereo not given), the Potency result is “inactive”.
In the case of `NS(=O)(=O)c1cc2c(cc1Cl)NCNS2(=O)=O`, the Potency result is “inactive”.
For the compound `NCCc1cnc[nH]1`, the Potency result was “inactive”.
As for `Clc1ccccc1C(c1ccccc1)(c1ccccc1)n1ccnc1`, the Potency entry was “inactive”.
On to `C[C@](N)(Cc1ccc(O)c(O)c1)C(=O)O`, for which the Potency entry is “inactive”.
Turning to `CCCNCC(O)COc1ccccc1C(=O)CCc1ccccc1` (stereo not given), the Potency entry is “inactive”.
Take `NCCCCCC(=O)O`: the Potency result is “inactive”.
As to `COc1cc2nc(N3CCN(C(=O)C4COc5ccccc5O4)CC3)nc(N)c2cc1OC` (stereo not given), the Potency result is “inactive”.
As for `COc1ccccc1OCC(O)CN1CCN(CC(=O)Nc2c(C)cccc2C)CC1` (stereo not given), the Potency result is “inactive”.
The value for `COc1nc(C)nc(Cl)c1NC1=NCCN1` was “inactive”; that for `Cc1cn([C@H]2C[C@H](N=[N+]=[N-])[C@@H](CO)O2)c(=O)[nH]c1=O` was “inactive”.
For the compound `COC(=O)Nc1nc2ccc(C(=O)c3cccs3)cc2[nH]1`, the Potency result is “inactive”.
As to `OCCN1CCN(CCCN2c3ccccc3Sc3ccc(C(F)(F)F)cc32)CC1`, the Potency entry is “inactive”.
In the case of `COc1ccc(C2CNC(=O)C2)cc1OC1CCCC1` (stereo not given), the Potency entry was “inactive”.
Regarding `Cc1ccc(C(=O)Nc2ccc(S(=O)(=O)O)c3cc(S(=O)(=O)O)cc(S(=O)(=O)O)c23)cc1NC(=O)c1cccc(NC(=O)Nc2cccc(C(=O)Nc3cc(C(=O)Nc4ccc(S(=O)(=O)O)c5cc(S(=O)(=O)O)cc(S(=O)(=O)O)c45)ccc3C)c2)c1`, the Potency is 28.2 µM (active).
`Cn1c(=O)c2[nH]cnc2n(C)c1=O`: the Potency entry was “inactive”.
As to `CCN1CCCC1CNC(=O)c1cc(S(=O)(=O)CC)c(N)cc1OC` (stereo not given), the Potency result was “inactive”.
The result for `Nc1c2c(nc3ccccc13)CCCC2` reads “inactive”; that for `Fc1ccc([C@@H]2CCNC[C@H]2COc2ccc3c(c2)OCO3)cc1`, “inactive”.
With `CCC1(C)CC(=O)NC1=O` (stereo not given), the Potency result was “inactive”.
